# Data reported in ChEMBL document CHEMBL4513146, “CO-ADD screening of Karazin Kharkiv National University (Ukraine) compounds”.
# Results with a measured potency or affinity are listed apart.
# Key:
# Klebsiella pneumoniae = details: Concentration 32 ug.mL-1;; ASSAY_TEST Inhibition of Bacterial Growth; detection method Absorption (OD600); MEDIA CAMHB; plate type 384well; NBS; CORNING #3640; time 18 hr
# Candida albicans = details: Concentration 32 ug.mL-1; ASSAY_TEST Inhibition of Fungal Growth; detection method Absorption (OD530)
# Cryptococcus neoformans = details: Concentration 32 ug.mL-1; ASSAY_TEST Inhibition of Fungal Growth; detection method Resazurin; Absorption (OD600-OD570); plate type 384well; NBS; CORNING #3640
SMILES,Inhibition (Klebsiella pneumoniae) [%],Inhibition (Candida albicans) [%],Inhibition (Cryptococcus neoformans) [%]
COc1cccc(CN(c2cc(F)cc(F)c2)S(=O)(=O)c2ccc3nnc(C)n3c2)c1,6.42,1.34,-5.08
CCOc1ccccc1NC(=O)Cn1nc2c(Oc3ccccc3)nccn2c1=O,5.91,2.77,-10.21
COc1ccc(CN(c2ccc(F)cc2)S(=O)(=O)c2ccc3nnc(C)n3c2)cc1F,2.68,1.42,-6.58
CCOc1ccccc1NC(=O)Cn1nc2c(N3CCN(c4ccccc4)CC3)nccn2c1=O,5.33,7.24,-7.83
COc1ccccc1N1CCN(C(=O)CSc2nc3ccccc3n3c(C(C)C)nnc23)CC1,6.45,-2.8,-16.67
Cc1ccc(Cl)cc1NC(=O)CSc1nnc2n(CC3CCCO3)c(=O)c3sccc3n12 (stereo not drawn),10.58,-1.49,-15.54
O=C(Cn1nc2c(Oc3ccccc3)nccn2c1=O)Nc1ccc(Br)cc1F,-1.93,5.04,-11.28
CCc1ccc(N(Cc2cccc(Cl)c2)S(=O)(=O)c2cccn3c(C)nnc23)cc1,7.34,9.1,-5.8
CCc1ccccc1Sc1nccn2c(=O)n(CC(=O)NCc3ccc(OC)cc3)nc12,1.83,2.04,-1.62
COc1ccccc1-n1ccn2c(SCc3ccccc3C)nnc2c1=O,12.73,3.95,-12.54
COc1cc(NC(=O)Cn2nc3ccc(SC4CCCCC4)nn3c2=O)cc(OC)c1,6.28,4.08,-40.43
Cc1ccc(-n2ccn3c(=O)n(Cc4ccc(Cl)cc4)nc3c2=O)cc1C,1.49,0.66,-5.42
COc1ccc(NC(=O)Cn2nc3c(SCc4ccc(Cl)cc4)nccn3c2=O)cc1OC,3.8,27.48,-20.96
O=C(CSc1nnc2c3cc(-c4ccccc4)nn3ccn12)NCc1ccccc1Cl,7.7,0.55,-17.16
CCC(Sc1nnc2c(=O)n(-c3cccc(OC)c3)ccn12)C(=O)Nc1cc(OC)ccc1OC (stereo not drawn),1.63,1.95,-10.37
COc1ccc(NC(=O)CSc2nc3ccccc3n3c(C(C)C)nnc23)cc1Cl,5.17,1.87,-6.36
Cc1ccc(CN(c2ccc(C(C)C)cc2)S(=O)(=O)c2cccn3c(C)nnc23)cc1,0.92,1.03,-9.63
O=S(=O)(c1cccn2cnnc12)N(Cc1cccc(Cl)c1)c1cc(F)cc(F)c1,8.32,1.62,-7.91
COc1cc(NC(=O)Cn2nc3c(N4CCCC(C)C4)nccn3c2=O)cc(OC)c1 (stereo not drawn),5.76,3.21,-46.51
COC(=O)c1ccc(NC(=O)Cn2nc3ccc(Sc4ccc(C)cc4)nn3c2=O)cc1,13.07,2.46,-10.13
COc1ccc(CN(c2ccc(F)cc2)S(=O)(=O)c2cccn3c(C)nnc23)cc1,13.21,1.16,-6.38

SMILES,Inhibition (Klebsiella pneumoniae) [%],Inhibition (Candida albicans) [%],Inhibition (Cryptococcus neoformans) [%]
CN(C(=O)Cn1nc2n(Cc3cccs3)c(=O)c3sccc3n2c1=O)c1ccccc1,-2.89,0.01,-9.21
COc1ccc(-c2cc3c4nnc(SCC(=O)Nc5ccc(C)c(F)c5)n4ccn3n2)cc1,1.13,19.06,-5.86
Cc1ccc(C)c(-c2cc3c4nnc(SCC(=O)Nc5cccc(Br)c5)n4ccn3n2)c1,-2.64,49.44,-19.95
O=c1c2nn(Cc3cccc(Cl)c3)c(=O)n2ccn1-c1ccccc1,1.75,6.73,-10.03
O=C(Cn1nc2c(N3CCSCC3)nc3ccccc3n2c1=O)Nc1ccc(Br)cc1,7.3,11.24,-9.72
Cc1cc2nn(CC(=O)Nc3ccc(F)cc3)c(=O)n2c(Nc2ccccc2C)n1,4.2,1.24,-11.54
Cc1cccc(Oc2nc3ccccc3n3c(=O)n(CC(=O)Nc4ccc5c(c4)OCCO5)nc23)c1C,14.16,-0.7,-31.77
COc1ccc(N(Cc2cccc(F)c2)S(=O)(=O)c2ccc3nnc(C)n3c2)cc1,0.18,7.1,-3.46
COc1cccc(-n2ccn3c(SCC#N)nnc3c2=O)c1,2.74,3.51,-7.4
CCOc1ccc(-n2ccn3c(SCC(=O)Nc4ccc(C)c(C)c4)nnc3c2=O)cc1,-8.39,2.77,-12.45
C=Cc1ccc(CSc2nnc3c(=O)n(-c4cccc(OC)c4)ccn23)cc1,9.99,4.25,-2.41
Cc1ccc(NC(=O)Cn2c(=O)c3nnc(C(C)C)n3c3ccccc32)cc1,2.07,1.19,-10.22
COc1ccccc1N1CCN(C(=O)Cn2nc3c(Oc4ccc(C)cc4)nccn3c2=O)CC1,13.94,1.98,-10.45
Cn1c(=O)c2ccc(C(=O)NC3CCCCC3)cc2n2c(=O)n(CC#N)nc12,3.72,1.15,-18.77
COc1ccc(Cn2nc3ccc(-c4ccccc4)nn3c2=O)cc1F,8.32,1.33,-0.36
COc1cccc(-n2ccn3c(SCC(=O)Nc4ccc(Cl)cc4)nnc3c2=O)c1,5.48,2.88,-10.21
Cc1ccc(NC(=O)Cn2nc3c4c5c(sc4ncn3c2=O)CCCC5)cc1C,7.59,3.92,-29.29
O=C(CSc1nnc2c(=O)n(-c3ccccc3)ccn12)Nc1cccc(F)c1,2,7.33,-21.7
COc1ccccc1N1CCN(C(=O)CSc2nnc3c(=O)n(-c4ccc(F)cc4)ccn23)CC1,11.85,1.66,-8.01
Cc1cccc(NC(=O)Cn2nc3c(Sc4ccccc4)nccn3c2=O)c1,-4.33,0.01,-4.87
Cc1cccc(-c2nc(CSc3nc4ccccc4n4c(C(C)C)nnc34)c(C)o2)c1,12.8,8.07,-24.07

SMILES,Inhibition (Klebsiella pneumoniae) [%],Inhibition (Candida albicans) [%],Inhibition (Cryptococcus neoformans) [%]
O=C(Cn1nc2nc(Nc3ccc(F)cc3)ccn2c1=O)Nc1cc(F)ccc1F,11.06,4.41,-6.4
O=S(=O)(c1ccc2nncn2c1)N(Cc1cc(F)cc(F)c1)c1ccc(F)cc1,7.07,0.51,-5.99
Cc1ccc(Sc2nccn3c(=O)n(CC(=O)Nc4ccc(C)c(Cl)c4)nc23)c(C)c1,10.52,-2.58,-26.74
COc1ccccc1CNC(=O)Cn1nc2c(N3CCSCC3)nccn2c1=O,3.04,3.29,-6.25
O=C(Cn1nc2c(Oc3ccccc3)nc3ccccc3n2c1=O)Nc1ccc2c(c1)OCO2,4.55,16.43,-9.27
COc1ccc(NC(=O)Cn2nc3cc(C)nc(Nc4cc(C)cc(C)c4)n3c2=O)cc1,10.21,1.22,-8.99
Cc1cc(C)cc(NC(=O)Cn2nc3c(Sc4cccc(C)c4)nc4ccccc4n3c2=O)c1,5.29,1.16,-15.02
CC(C)c1nnc2c(SCC(=O)Nc3ccccc3C(F)(F)F)nc3ccccc3n12,13.6,0.36,-15.63
Cc1cccc(NC(=O)Cn2c(=O)c3nnc(C(C)C)n3c3ccccc32)c1,2.46,0.3,-17.48
Cc1ccc(NC(=O)c2ccc3nnc(SCC(=O)Nc4ccc(F)cc4)n3c2)cc1,0.72,4.31,-5.93
O=C(Cn1nc2ccc(SCc3ccc(Cl)cc3)nn2c1=O)NCc1ccccc1,6.87,25.95,-17.55
COc1cc(NC(=O)Cn2nc3ccc(SC(C)C)nn3c2=O)cc(OC)c1,4.22,10.99,-7.98
Cc1cccc(NC(=O)Cn2nc3ccc(-c4ccc(C)c(C)c4)nn3c2=O)c1,-0.51,-1.03,-12.34
O=S(=O)(c1ccc2nncn2c1)N(Cc1cc(F)cc(F)c1)c1cccc(F)c1,11.98,2.7,-8.32
COc1cccc(-n2ccn3c(SCC(=O)Nc4cc(F)ccc4F)nnc3c2=O)c1,6.91,7.1,-8.94
O=C(CSc1nnc2c(=O)n(-c3ccc(F)cc3)ccn12)c1ccccc1Cl,14.55,8.47,-13.46
Cc1ccc(NC(=O)CSc2nc3ccccc3n3c(C(C)C)nnc23)c(Cl)c1,0.92,27.99,-3.15
O=C(Cn1nc2c(N3CCOCC3)nccn2c1=O)Nc1ccccc1Br,13.49,4.41,-7.57
COCCCNC(=O)CSc1nnc2c(=O)n(Cc3ccc(F)cc3)ccn12,13.69,2.6,-25.66
